Out of some 52,000 compounds screened, about 4,300 (8.3%) were called active. Cut-off read from the data, not from the text of the source: active = survival mostly below about 52% (no sharp cut-off); inactive = mostly above about 56%. Shown is part of a subset that was picked to be rich in actives.
system: DeltatarO mutant; assay: S. aureus survival, RN4220 and DeltatarO strains – OD600, teichoic acid synthesis inhibitors, primary screen (AID 463173); details: S. aureus RN4220 wild type/DeltatarO growth, OD600, 18 h, stronger effect = lower value, screened at 18.75 µg/mL (by protocol)

Row | Compound | survival
1 | CCOc1ccccc1C1C(C(=O)Nc2ccccc2OC)=C(C)Nc2nc3ccccc3n21 (stereo not drawn) | 59% (active)
2 | Nc1nc(Nc2ccccc2F)sc1C(=O)c1ccc(Cl)cc1 | 2% (active)
3 | Cc1cccc(OCCCn2c(CCNC(=O)C3CCCCC3)nc3ccccc32)c1 | 37% (inactive)
4 | CCOc1ccc(CNC(=O)c2ccc3nc(C(C)C)oc3c2)cc1 | 76% (inactive)
5 | O=C(Nc1ccc(Br)cc1)c1ccc2c3c(onc13)-c1ccccc1C2=O | 72% (inactive)
6 | CCOc1ccc(N2CC(NC(=O)c3ccc(S(=O)(=O)N4CCOCC4)cc3)CC2=O)cc1 (stereo not drawn) | 47% (active)
7 | CCOC(=O)c1c(C)sc(-c2c(-c3ccc(OC)c(F)c3)[nH]c3c2c(=O)[nH]c(=O)n3C)c1O | 117% (inactive)
8 | Cc1cc(Nc2cccc(F)c2)n2nc(-c3ccco3)nc2n1 | 89% (inactive)
9 | CCN(CC)S(=O)(=O)c1nnc(NC(=O)COc2cccc(C)c2)s1 | 94% (inactive)
10 | Cc1ccc(C)c(Cn2c(=O)n(-c3ccc(Cl)cc3)c(=O)c3c(C)c(C)sc32)c1 | 76% (inactive)
11 | Cc1ccc2c(c1)NC(=O)C(CC(=O)Nc1ccccc1Cl)O2 (stereo not drawn) | 77% (inactive)
12 | Cc1ccsc1CN1CCc2nc(Nc3ccccc3)ncc2C1 | 61% (inactive)
13 | Cc1ccc(Cl)cc1NC(=O)Cn1cc2c(n1)CCCCC2 | 68% (inactive)
14 | CCOc1ccc(C2Nc3c(C)cccc3-c3cc(C)nn32)cc1 (stereo not drawn) | 0% (active)
15 | COc1ccccc1NC(=O)C1=C(C)Nc2nnnn2C1c1ccc(C(F)(F)F)cc1 (stereo not drawn) | 66% (inactive)
16 | Cc1ccc(CNC(=O)c2ccc3c(c2)CCN3S(=O)(=O)c2ccc(Br)cc2)cc1 | 80% (inactive)
17 | COc1ccc(NS(=O)(=O)c2ccc3[nH]c4c(c3c2)CCCCC4)cc1 | 117% (inactive)
18 | Cc1cc(=O)n2c(C(=O)Nc3ccc(F)c(Cl)c3)c(C(=O)Nc3cccc(C)c3C)sc2n1 | 65% (inactive)
19 | O=C(Nc1ccc(F)cc1Cl)c1cnc(N2CCOCC2)c2ccccc12 | 104% (inactive)
20 | COc1ccc(CCNC(=O)CCn2c(=O)c3ccccc3n(Cc3ccccc3C)c2=O)cc1OC | 86% (inactive)
21 | CCCCOC(=O)CSc1ncnc2sc3c(c12)CCC(C)C3 (stereo not drawn) | 17% (active)
22 | COC(=O)c1cc2occc2n1Cc1cccc(C)c1 | -6% (active)

Row | Compound | survival
23 | CCN(c1ccccc1)S(=O)(=O)c1cc(C(=O)Nc2ccc(Br)cc2)ccc1F | 6% (active)
24 | Cc1ccc2[nH]c(=O)cc(C(=O)O)c2c1 | 99% (inactive)
25 | COc1cc([N+](=O)[O-])ccc1NC(=O)N1CCC2(CC1)Nc1cc(F)ccc1-n1cccc12 | 46% (active)
26 | CCC12CN3CC(C)(CN(C1)C3c1ccccc1C)C2=O (stereo not drawn) | 76% (inactive)
27 | O=C(CCSCc1ccccc1Cl)N1CCN(c2ccc(F)cc2)CC1 | 66% (inactive)
28 | CCCCN1CC(c2nc3ccccc3n2CCCCOc2cc(C)ccc2C)CC1=O (stereo not drawn) | 15% (active)
29 | CCOCCCNC(=O)C(c1ccc(OC)cc1)N(Cc1cccs1)C(=O)c1ccc(NC(C)=O)cc1 (stereo not drawn) | 53% (inactive)
30 | CCC(=O)Nc1ccccc1-c1nc2ccccc2n(Cc2cccc(Br)c2)c1=O | 49% (inactive)
31 | CCOc1ccccc1-n1nnc(-c2nc(-c3ccccc3C)no2)c1C | 96% (inactive)
32 | CCOc1ccc(CCNC(=O)c2cnc3sc(N4CCC(C)CC4)nn3c2=O)cc1 | 84% (inactive)
33 | CCc1nc2sc3c(N4CCC(C)CC4)ncnc3c2c2c1CCCC2 | 134% (inactive)
34 | COc1ccccc1Cn1cc(C(=O)c2ccccc2)c(=O)c2cc(OC)c(OC)cc21 | 23% (active)
35 | CCc1cccc(NC(=O)CCS(=O)(=O)c2cc(Br)cc3c2N(C(C)=O)CC3)c1 | 144% (inactive)
36 | Cc1cc(C)c2oc(-c3cccc(NC(=O)c4ccc(Br)o4)c3)nc2c1 | 34% (active)
37 | COc1cc(NS(=O)(=O)c2ccc(NC(=O)c3ccc(C(C)=O)cc3)cc2)nc(OC)n1 | 87% (inactive)
38 | COc1cccc(C(=O)NCC(c2ccc(N(C)C)cc2)N2CCc3ccccc32)c1OC (stereo not drawn) | 93% (inactive)
39 | Cc1ccc(-c2c(CN3CCN(c4cc(C)ccc4C)CC3)csc2C)cc1 | 126% (inactive)
40 | CCOc1ccccc1CN(CCc1ccc2c(c1)OCO2)Cc1ccccn1 | 77% (inactive)
41 | COc1ccc(C(=O)NCc2cn3ccc(C)cc3n2)cc1 | 96% (inactive)
42 | CC(C)CN1C(=O)c2ccc(Br)cc2C1=O | 67% (inactive)
43 | Cc1ccc(-n2nc(C)c3c(C)cc(=O)n(CC(=O)N4CCCc5ccccc54)c32)cc1 | 80% (inactive)
44 | COc1cc(C(=O)Nc2ccc(NC(=O)c3ccc(Br)cc3)cc2)cc(OC)c1OC | 75% (inactive)

Row | Compound | survival
45 | Cc1ccccc1NC(=O)Cn1c(=O)n(Cc2ccccc2)c(=O)c2c(C)c(C)sc21 | 136% (inactive)
46 | Clc1ccc2nc(Nc3ccccc3Cl)nc(-c3ccccc3)c2c1 | 75% (inactive)
47 | CCN1c2ccccc2-n2cccc2C12CCN(C(=O)Nc1ccccc1Br)CC2 | 91% (inactive)
48 | COc1ccc(OC)c(CCNC(=O)c2cc3c(s2)-c2c(C)cccc2OC3)c1 | 79% (inactive)
49 | COc1ccc(-c2cc(C(=O)Oc3cccc(C)c3)c3ccccc3n2)cc1 | -2% (active)
50 | Cc1nnc(N2CCN(c3cccc(C(F)(F)F)c3)CC2)c2c1nnn2Cc1ccccc1 | 80% (inactive)
51 | O=C(NCc1noc2ccccc12)N1CCN(c2ccccc2)CC1 | 44% (inactive)
52 | CC(C)CC(=O)n1nc(-c2cccnc2)nc1NCc1ccc(F)cc1 | 89% (inactive)
53 | Cc1ccc(CCNC(=O)c2ccc3c(c2)N(Cc2cccc(C)c2)C(=O)c2ccccc2S3(=O)=O)cc1 | 72% (inactive)
54 | COC(=O)c1ccc(OCC2c3cc(OC)c(OC)cc3CCN2C(=O)COc2ccc(Cl)cc2)cc1 (stereo not drawn) | 78% (inactive)
55 | COc1ccc2oc(=O)cc(CN3CCN(c4ccccc4OC)CC3)c2c1 | 77% (inactive)
56 | Cc1nn(-c2ccccc2)c2sc(C(=O)N3CCOCC3)cc12 | 89% (inactive)
57 | CCOc1ccc(-c2nonc2NC(=O)c2oc3ccc(Cl)cc3c2C)cc1 | 64% (inactive)
58 | CSc1ncc(Cl)c(C(=O)N(Cc2ccc(N(C)C)cc2)Cc2ccco2)n1 | 80% (inactive)
59 | COc1ccc(-c2nc(C)c(CCNC(=O)c3cccc(C)c3)s2)cc1OC | 86% (inactive)
60 | CCCc1nn2c(=O)cc(COC(=O)c3ccc(NC(=O)COc4ccccc4)cc3)nc2s1 | 92% (inactive)
61 | Cc1ccccc1CSc1cn(CC(=O)N2CCCCC2)c2ccccc12 | 71% (active)
62 | COc1cccc(CNS(=O)(=O)c2cnc(N)nc2)c1 | 64% (inactive)
63 | Cc1ccc2c(=O)cc(C(=O)Nc3ccc(S(=O)(=O)N4CCCCCC4)cc3)oc2c1 | 106% (inactive)
64 | CCOc1ccccc1NC(=O)C(CC)Sc1nc2ccncc2[nH]1 (stereo not drawn) | 122% (inactive)
65 | CC(=O)c1ccc(N2CCN(S(=O)(=O)c3ccc4c(c3)C(C)(C)C(=O)N4)CC2)cc1 | 64% (inactive)
66 | Cc1ccc(OCc2nc(-c3ccc(C(=O)NCCc4ccc(Cl)cc4)cc3)oc2C)cc1 | 84% (inactive)

Row | Compound | survival
67 | COc1ccc(CCn2c3c(c(=O)[nH]c2=O)C(NC(=O)c2ccccc2)(C(F)(F)F)C(=O)N3)cc1OC (stereo not drawn) | 58% (inactive)
68 | CCOC(=O)c1sc(N2N=C(C)CC2=O)nc1C | 76% (inactive)
69 | Cc1ccc(C(=O)Nc2ccc3oc(-c4cccnc4)nc3c2)c(Cl)c1 | 88% (inactive)
70 | CCN(C(=O)CSc1nc2ncccc2[nH]1)c1ccc(C(C)C)cc1 | 43% (active)
71 | COc1cc(NC(=O)CSc2ncc3c(n2)-c2ccc(Cl)cc2N(Cc2ccccc2)S3(=O)=O)cc(OC)c1 | 55% (inactive)
72 | CCOC(=O)c1cn(CC(=O)Nc2ccc(OC)cc2OC)nn1 | 83% (inactive)
73 | Cc1nc(CC(=O)Nc2ccc(C(N)=O)cc2)cs1 | 49% (inactive)
74 | Cc1cc(C)n(-c2nc3cc(Cl)ccc3nc2Nc2ccc(C)c(F)c2)n1 | 91% (inactive)
75 | Cc1cccc(C(=O)NC2(C(F)(F)F)N=C(c3ccccc3)N(C3CCCCC3)C2=O)c1 (stereo not drawn) | 68% (inactive)
76 | COc1cccc(-c2nc(CS(=O)(=O)CC(=O)Nc3cccc(C(C)=O)c3)c(C)o2)c1 | 71% (inactive)
77 | CCN(C(=O)C1CCN(S(=O)(=O)c2ccc3c(c2)CCCN3C(C)=O)CC1)c1cccc(C)c1 | 88% (inactive)
78 | COc1cccc(Nc2sc(C(=O)c3ccc(Cl)cc3)c(N)c2C(=O)NCc2ccc(C)cc2)c1 | 95% (inactive)
79 | O=C(Cn1c(=O)n(Cc2ccco2)c(=O)c2oc3ccccc3c21)Nc1ccccc1 | 67% (inactive)
80 | Cc1c(Cl)cccc1NC(=O)c1cc(-c2cccs2)on1 | 66% (inactive)
81 | CC(C)CCNC(=O)C(=O)Nc1c2c(nn1-c1ccc(Cl)cc1)CSC2 | 86% (inactive)
82 | COc1ccc(S(=O)(=O)N(CC(=O)Nc2cc(C)cc(C)c2)c2ccc(Cl)cc2)cc1 | 77% (inactive)
83 | COC(=O)CCN(C(=O)c1c(C)oc2ncnc(N3CCOCC3)c12)c1ccccc1 | 8% (active)
84 | COCCNC(=O)Cn1c(=O)n(-c2ccc(C)c(C)c2)c(=O)c2c3c(sc21)CCCCC3 | 86% (inactive)
85 | CCN(CC)CC(=O)Nc1ccc(-c2ccc(NC(=O)CN(CC)CC)cc2)cc1 | 113% (inactive)
86 | COc1cccc(CNC(=O)CCn2c(=O)c3cccn3c3ccc(F)cc32)c1OC | 59% (inactive)
87 | Cc1ccc(-n2ncc(C(=O)NCc3ccccc3C)c2-n2cccc2)cc1 | 74% (inactive)
88 | CCOc1ccc(-c2cc(C(=O)Nc3ccc(NC(C)=O)cc3)no2)cc1 | 61% (inactive)

— PubChem BioAssay AID463173 (ICCB-Longwood Screening Facility, Harvard Medical School, 2010)
